Test results published in PubChem BioAssay AID1224861 (National Center for Advancing Translational Sciences (NCATS), 2016).
Results filed as inconclusive are left out. Values without a mark were called inactive. Calls of active or inactive are those of the source. Calls come from the whole dose curve; as a rule, active = well fitted cell-killing curve with a large enough effect; inconclusive = small, poorly fitted or top-dose-only effect, or effect the other way; inactive = flat fitted curve, though single readings scatter.

Assay: Compound cytotoxicity measured by an ATP content assay as a counter-screen for lead compounds in human astrocytes
Details: human astrocytes viability, ATP luminescence; series mostly up to 46.1 µM; activity change, negative = cytotoxicity: at the top concentration
Summary of the method: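 Cytotoxicity expressed as percent inhibition of cell viability from ATP-dependent luminescence, read after 10 min at room temperature with 1:1 kit reagent. Compound exposure times matched the primary screens, e.g. 6, 24 or 72 h, in cultured human astrocytes.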

Row | Structure (SMILES) | activity change, negative = cytotoxicity | Potency
1 | N[C@H](CSC(c1ccccc1)(c1ccccc1)c1ccccc1)C(=O)O | 1.27% | 
2 | CC(C(=O)O)c1ccc(C(=O)c2cccs2)cc1 (stereo unspecified) | -16.1% | 
3 | CCCCCCCC/C=C/C(=O)O | 11.4% | 
4 | COc1ccc(CC2=NN3C([C@@H](CCc4ccccc4)[C@@H](C)O)=NC(C)C3C(=O)N2)cc1OC (stereo partly specified) | 5.6% | 
5 | CCCCCCOc1ccccc1C(N)=O | 15.9% | 
6 | O=c1cc(-c2ccccc2)oc2cc(O)c(O)c(O)c12 | -2.73% | 
7 | N#CC1(c2ccc(NC(=O)c3cccnc3NCc3ccncc3)cc2)CCCC1 | -18.6% | 
8 | O=C1NC(=O)C(=Cc2ccc(-c3ccc(F)cc3)o2)S1 | -3.28% | 
9 | COc1ccc(-c2cc(=O)c3c(O)cc(O)cc3o2)cc1O | 5.46% | 
10 | Cc1ccc(O)c(N=Nc2ccccc2)n1 |  | 4.35 µM (active)
11 | Nc1ncnc2c1ncn2[C@@H]1O[C@@H](CO)[C@H](O)[C@H]1O | -1.06% [at 23.8 µM] | 
12 | Nc1ccc(O)c(C(=O)O)c1 | -2.4% | 
13 | O=c1c2ccccc2nc2n1CCc1c-2[nH]c2ccccc12 | -15.3% | 
14 | Cc1ccc(C(=O)c2ccc(CC(=O)O)n2C)cc1 | 7.64% | 
15 | COc1ccc(-c2cc(=S)ss2)cc1 | -17.3% | 
16 | CO[C@H]1C(=O)[C@]2(C)[C@@H](OC)C[C@H]3OC[C@@]3(OC(C)=O)[C@H]2[C@H](OC(=O)c2ccccc2)[C@]2(O)C[C@H](OC(=O)[C@H](O)[C@@H](NC(=O)OC(C)(C)C)c3ccccc3)C(C)=C1C2(C)C | -18.2% | 
17 | C[C@@H]1CCN(C(=O)CC#N)C[C@H]1N(C)c1ncnc2[nH]ccc12 | 0.0793% | 
18 | CN1CCN(c2cc3c(nn2)Oc2ccccc2N3C)CC1 | 9.89% [at 23.8 µM] | 
19 | O=S(=O)(O)CCSSCCS(=O)(=O)O | -2.01% | 
20 | NC(N)=NN=C(/C=C/c1ccc([N+](=O)[O-])o1)/C=C/c1ccc([N+](=O)[O-])o1 |  | 3.46 µM (active)
21 | CCCC(=O)OC[C@@H](OC(=O)CCC)[C@@H](OC(=O)CCC)[C@H](Cn1c2nc(=O)[nH]c(=O)c-2nc2cc(C)c(C)cc21)OC(=O)CCC | -3.39% | 
